# Molecular target: Shiga toxin 2 (Escherichia coli O157:H7) (UniProt P09385+P09386)
# Assay: E. coli 0.157:H7 Shiga Toxin SOP - stx2 screening assay
# Type: functional
# Parameters: scale not given: direction of the effect not stated beside the values
# Details: 30 µM
row,Structure (SMILES),Percent Effect [%]
1,Cn1cc(Cl)cc1C(=O)N1CCCN(Cc2cccs2)CC1,19.8
2,Cc1cn2c(n1)CCC(NC(=O)CCn1ccnn1)C2 (stereo not given),19.8
3,CCn1c(C(=O)N2CCN(CC(C)O)CC2)cc2ccccc21 (stereo not given),-48.2
4,O=C(c1cccnc1)N1CC[C@H](OCC2CC2)[C@@H]1Cc1cccnc1,-13.7
5,COc1cccc(CCC(=O)N2CCCC(n3cc(C)cn3)C2)c1 (stereo not given),10.7
6,Cc1n[nH]c(C2CN(C(=O)CCc3ccco3)CCO2)n1 (stereo not given),-9.36
7,Cc1nnc2n1CCN(C(=O)c1cc(C)n(-c3ccccn3)c1C)C2,32.2
8,CSc1ccc(NS(=O)(=O)c2cnn(C)c2)cn1,-7.54
9,COCCc1noc(CN(C)C(=O)c2cccc(N3CCCC3=O)c2)n1,3.89
10,O=C(c1ccc2[nH]ccc2c1)N1CCn2cnc(COCC3CC3)c2C1,-13.5
11,CCCOc1ccc(NC(=O)NCCC(=O)N(C)C)cc1Cl,-67.2
12,Cc1ccc(C(=O)N(C)Cc2cc(Br)cs2)c(=O)[nH]1,-3.88
13,O=C(NCCOCC(F)(F)F)c1ccc(-c2ccco2)[nH]c1=O,20.7
14,CCn1cc(CN2CCCN(C(=O)CCc3ccncc3)CC2)cn1,-80.5
15,CNc1cc(CCNC(=O)c2cccnc2)nc(-c2ccncc2)n1,2.08
16,COCC1CC2(CCN(C(=O)c3cccn3C)CC2)CN1C(C)C (stereo not given),-6.37
17,Cc1nc(CN2CCN(C(=O)c3sccc3C3CC3)CC2)cs1,13.6
18,Cc1cccc(NS(=O)(=O)c2cc(C(=O)O)oc2C)c1Cl,8.36
19,O=C(CCCc1cn[nH]c1)N1C[C@@H](CN2CCOCC2)[C@@H](CO)C1,-29.7
20,CN(C)C(=O)N1CCN(CCn2nc3ccccn3c2=O)CC1,-19.4

row,Structure (SMILES),Percent Effect [%]
1,CCc1ccc(S(=O)(=O)Nc2cc(OC)c(OC)cc2C(=O)O)s1,27.3
2,O=C(NCCCn1cccn1)C1(c2ccc(F)cc2)CC1,-6.77
3,CC(c1nc(C2CC2)no1)N1CCN(CCOCC(F)(F)F)CC1 (stereo not given),-10.3
4,Cc1cn2c(n1)CCC(NC(=O)c1nc(C)ncc1Cl)C2 (stereo not given),12.5
5,CN(CC(=O)N1CCN(c2ncccn2)CC1)c1ccc(Cl)cn1,-0.376
6,CC(NC(=O)NCCCO)c1ccc2c(c1)OCCO2 (stereo not given),-10.2
7,CCc1nnc2n1CCN(Cc1csc(-c3ccc(C)o3)n1)C2,-33.1
8,CN(Cc1ccccn1)C1COC2(CCN(Cc3cccnc3)CC2)C1 (stereo not given),-24.6
9,CCSCCC(=O)NS(=O)(=O)c1ccc2c(c1)OCCO2,-25.1
10,Cc1cccnc1C(=O)N1CCCC(c2[nH]ncc2S(C)(=O)=O)C1 (stereo not given),15.7
11,Cc1nc(CN2C(=O)C[C@@H]3[C@@H]2CCN3C(=O)C2CCOCC2)cs1,-52.6
12,COCC(=O)N1CCC2(CC1)CCN(Cc1ccccn1)C2=O,7.27
13,NC(=O)c1cc(NC(=O)N2CCCCCC2)ccc1F,-21.4
14,CCOc1ccnc(N2CCN(C(=O)c3cc(Cl)c[nH]3)CC2)n1,18.5
15,Fc1cnc(N2C[C@H]3CCC[C@@]3(COc3ccccn3)C2)nc1,2.51
16,CC(=O)N(Cc1noc(C)n1)C1CCN(CCOc2ccccc2)C1 (stereo not given),-29.9
17,COc1ccccc1CN(C)C(=O)c1cc(CN2CCC(O)CC2)on1,-16.2
18,COc1cccc(CCNC(=O)CN2CCN(C)CC2C)c1 (stereo not given),20
19,COc1ccccc1OCC(=O)NS(=O)(=O)c1ccc(C)s1,3.1
20,CCn1nc2c(cc1=O)CN(Cc1nc3ccccc3c(=O)[nH]1)CC2,1.48

# From ChEMBL document CHEMBL3988442, “University of Dundee, Small-Polar-MMV Screening Library” (2021)
